# In PubChem BioAssay:
# Values joined by “and” are separate entries in the source; they are usually repeats but may differ in a detail not shown here. Equal values may be shown once. Active and inactive are the calls of the source.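 How the source made its calls, unless noted: active means inhibition at or above 50% relative to wild type and mutant plate controls; inactive means inhibition below 50%.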
# Columns and labels:
# [1] = inhibitors of TNFa-induced NFkB p65 translocation, primary screen, imaging, HUVEC, MLSMR starter and 10KST1 sets (AID 438;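 active means inhibition above 20% together with a positive visual image hit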;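 further: compound added about 3h40 before a 20 min TNFalpha stimulation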;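 on inhibition: signal is the nuclear over cytoplasmic p65 intensity ratio per well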); conditions: HUVEC TNFa-induced p65 nuclear translocation; cell count: measured here: nuclei count (cytotoxicity indicator), at 2.08 µM unless noted; inhibition: at 2 µM, stronger effect = higher value unless noted
# [2] = inhibitors of mutant huntingtin aggregation, primary screen, imaging, exon1htt(103Q)mCFP cells, high-content imaging (AID 483;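 active means visual image review flags a hit and inhibition of aggregation exceeds 20%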;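 further: compound exposure lasted 3 days before fixation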;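 on nuclei count: percent of the per-plate median nuclei count of sample wells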); conditions: exon1htt(103Q)mCFP cell line, aggregate imaging, at 2 µM; inhibition of aggregation: stronger effect = higher value; nuclei count: measured here: cell count, toxicity
# [3] = inhibitors of E-selectin induction by TNFa, primary screen, imaging, HUVEC, immunofluorescence, MLSMR starter and 10KST1 sets (AID 487;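 active means visually confirmed hit in the image check and inhibition above 20%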;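 on inhibition: signal is fraction of cell area covered by stained E-selectin grains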;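 on nuclei count: 100% = median nuclei count of all wells on the same plate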); conditions: HUVEC TNFalpha-induced E-selectin immunofluorescence imaging, at 2 µM; inhibition: stronger effect = higher value; nuclei count: measured here: cell number, toxicity
# [4] = DUSP6 inhibitors restoring Erk phosphorylation by chemical complementation, primary imaging in DUSP6-transfected HeLa (AID 609;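 active means compounds giving at least 50% inhibition in the cell-based MKP-3 phosphatase rescue imaging test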;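 on inhibition: phospho-Erk level distribution per well compared with pooled transfected vehicle control wells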); conditions: HeLa MKP-3 transfected, phospho-Erk imaging KS statistic, at 10 µM
# [5] = biological target: Dual specificity protein phosphatase 6 (Homo sapiens) (UniProt Q16828); assay: as above; conditions: HeLa MKP-3 transfected, phospho-Erk imaging KS statistic, at 10 µM, stronger effect = higher value
# Dual specificity protein phosphatase 6 (Homo sapiens), sequence (Q16828 whole entry, looked up): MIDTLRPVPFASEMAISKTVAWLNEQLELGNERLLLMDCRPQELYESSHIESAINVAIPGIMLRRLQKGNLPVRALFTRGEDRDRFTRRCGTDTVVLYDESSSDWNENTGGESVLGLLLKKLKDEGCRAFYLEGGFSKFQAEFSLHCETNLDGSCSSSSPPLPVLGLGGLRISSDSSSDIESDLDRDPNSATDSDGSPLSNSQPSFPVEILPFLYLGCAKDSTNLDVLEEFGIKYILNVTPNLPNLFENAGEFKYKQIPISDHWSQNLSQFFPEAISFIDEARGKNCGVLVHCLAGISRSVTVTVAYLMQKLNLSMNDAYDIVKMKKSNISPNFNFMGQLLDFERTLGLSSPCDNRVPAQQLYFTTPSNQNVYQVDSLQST
# [6] = biological target: Voltage-gated potassium channel subunit beta-2 (Rattus norvegicus) (UniProt P62483); assay: KvBeta enzyme negative modulators, primary screen, biochemical, NADPH fluorescence (AID 622;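 active means fluorescence slope higher than the sample average by over 3 SD, cut at about -0.22 in these data, passing the limit was not always enough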;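 further: slope of raw intensity against log time taken from 70 to 1610 s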); conditions: recombinant KvBeta, 4-cyanobenzaldehyde reduction, at 10 µM, stronger effect = higher value
# Voltage-gated potassium channel subunit beta-2 (Rattus norvegicus), sequence (P62483 whole entry, looked up): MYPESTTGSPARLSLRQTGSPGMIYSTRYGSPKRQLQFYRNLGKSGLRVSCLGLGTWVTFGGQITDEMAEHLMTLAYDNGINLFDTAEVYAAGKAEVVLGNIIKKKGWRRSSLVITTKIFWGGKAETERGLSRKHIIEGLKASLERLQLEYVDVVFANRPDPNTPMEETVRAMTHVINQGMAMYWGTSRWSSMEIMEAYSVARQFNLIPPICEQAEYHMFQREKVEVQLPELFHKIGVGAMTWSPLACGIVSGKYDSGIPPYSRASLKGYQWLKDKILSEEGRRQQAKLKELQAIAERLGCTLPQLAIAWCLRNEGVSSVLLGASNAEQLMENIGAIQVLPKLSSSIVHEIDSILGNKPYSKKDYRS
# [7] = biological target: Voltage-gated potassium channel subunit beta-2 (Rattus norvegicus) (UniProt P62483); assay: KvBeta positive modulators, primary screen, biochemical, NADPH fluorescence (AID 623;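 active means NADPH fluorescence slope more negative than the mean of all samples by about 3 SD, 99.7% confidence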;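 further: fluorescence intensity change per second fitted from 20 to 320 s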); conditions: Recombinant KvBeta, NADPH fluorescence decrease slope, 10 min; at 10 µM; stronger effect = lower value
# [8] = biological target: Alpha-2C adrenergic receptor (Homo sapiens) (UniProt P18825); assay: modulators of alpha2C/GIRK thallium flux, primary screen, cell-based, HEK293 alpha2C/GIRK1/2 (AID 624;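 active means fluorescence slope after compound addition differing from the mean of all screened samples at 99.7% confidence, in either direction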;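 further: slope of fluorescence ratio to pre-addition baseline per second over 15 to 24 s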); conditions: thallium flux BTC fluorescence, at 10 µM, actives lie on both sides
# Alpha-2C adrenergic receptor (Homo sapiens), sequence (P18825 whole entry, looked up): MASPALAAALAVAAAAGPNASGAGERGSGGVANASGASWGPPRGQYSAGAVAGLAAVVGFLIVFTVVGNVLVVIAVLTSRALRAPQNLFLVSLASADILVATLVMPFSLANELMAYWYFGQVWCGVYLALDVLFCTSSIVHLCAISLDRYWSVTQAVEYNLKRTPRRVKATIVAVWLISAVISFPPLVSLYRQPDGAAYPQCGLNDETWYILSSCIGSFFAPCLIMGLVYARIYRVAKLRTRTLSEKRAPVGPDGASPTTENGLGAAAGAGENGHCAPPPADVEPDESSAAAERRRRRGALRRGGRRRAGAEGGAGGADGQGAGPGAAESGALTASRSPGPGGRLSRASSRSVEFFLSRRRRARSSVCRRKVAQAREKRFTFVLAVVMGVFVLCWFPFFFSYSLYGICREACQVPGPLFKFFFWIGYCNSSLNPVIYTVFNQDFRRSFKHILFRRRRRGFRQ
# [9] = inhibitors of Chlamydomonas gravitaxis, primary screen, whole organism, Chlamydomonas reinhardtii, WT vs cilia-less mutant, absorbance, 96-well (AID 463189); conditions: OD600 absorbance, 2 days, at 10 µM, stronger effect = higher value;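 further: 0% = wild type cc124 cells in DMSO and 100% = ciliumless bld1 mutant cells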
# [10] = inhibitors of Sendai virus-induced IRF3 signaling, primary screen, TLR/RLR signaling modifier project, cell-based, Sendai virus stimulus, luciferase, 10K MLSCN set (AID 602276;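 active means inhibition at or above 50% at 10 µM; inactive means inhibition below 50%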;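 further: firefly luciferase from ISG56 promoter only with Renilla not read in this screen; 0% = Sendai virus plus DMSO and 100% = medium plus DMSO without virus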); conditions: HEK293 RL24 IRF3 luciferase reporter, at 10 µM, stronger effect = higher value
# [11] = inhibitors of poly I:C-induced TLR3 signaling, primary screen, cell-based, poly I:C stimulus, luciferase, 10K MLSCN set (AID 602277;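 active means inhibition of the reporter signal at or above 50%; inactive means inhibition below 50%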); conditions: HEK293-TLR3 RL24 IRF3 luciferase reporter, at 10 µM, stronger effect = higher value
# [12] = biological target: Muscarinic acetylcholine receptor M4 (Homo sapiens) (UniProt P08173); assay: compounds altering M4/GIRK thallium flux, either direction, primary screen, M4 allosteric agonist project, cell-based, HEK293 M4/GIRK, BTC-AM (AID 625;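 active means fluorescence slope after compound addition differing from the mean of all tested samples at 99.7% confidence, mostly higher but some lower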;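 further: thallium influx through GIRK channels coupled to M4 in HEK293 cells with BTC-AM dye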); conditions: at 10 µM, actives lie on both sides
# Muscarinic acetylcholine receptor M4 (Homo sapiens), sequence (P08173 whole entry, looked up): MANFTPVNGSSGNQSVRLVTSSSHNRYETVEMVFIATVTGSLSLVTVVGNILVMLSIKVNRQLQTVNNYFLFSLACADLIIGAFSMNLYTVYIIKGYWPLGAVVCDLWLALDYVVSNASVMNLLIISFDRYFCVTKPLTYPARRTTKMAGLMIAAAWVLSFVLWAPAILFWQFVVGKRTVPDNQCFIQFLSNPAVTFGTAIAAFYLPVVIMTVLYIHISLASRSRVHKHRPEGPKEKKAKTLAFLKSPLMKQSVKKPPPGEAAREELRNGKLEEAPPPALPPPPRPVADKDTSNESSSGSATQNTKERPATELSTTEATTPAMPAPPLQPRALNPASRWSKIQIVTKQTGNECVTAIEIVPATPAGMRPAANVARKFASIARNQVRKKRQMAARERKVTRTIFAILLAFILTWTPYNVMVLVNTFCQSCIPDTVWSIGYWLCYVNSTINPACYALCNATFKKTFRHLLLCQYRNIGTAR
# [13] = inhibitors of larval lipid processing in zebrafish, primary screen, whole organism, PED6 fluorescence, gall bladder and intestine (AID 686;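 active means a full or partial loss of lipid-probe fluorescence in the fish gall bladder, intestine or both, judged by eye; inactive means no fluorescence loss, or compound toxic to the fish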;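 further: larvae 5 to 7 days old with five fish per well; signal comes from phospholipase A2 cleavage of quenched PED6 carried via bile; overnight exposure to compound and PED6 before scoring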); conditions: Zebrafish larvae PED6 lipid processing, fluorescence scoring
# [14] = measured here: cell density z-score
# [15] = measured here: nuclear c-Myc green intensity z-score
# [16] = measured here: nuclear pErk red intensity z-score, stronger effect = higher value
SMILES,cell count [1],inhibition [1],inhibition of aggregation [2],nuclei count [2] [%],inhibition [3],nuclei count [3] [%],"z-score [4, 14]","z-score [4, 15]","z-score [4, 16]",inhibition [5],fluorescence slope [6],NADPH fluorescence slope [7],slope [8],inhibition [9],inhibition [10],inhibition [11],fluorescence slope [12],outcome [13]
O=C(O)CCCc1ccc(N(CCCl)CCCl)cc1,498,-7.2% (inactive),4.2% (inactive),94.5,-70% (inactive),127,0.122,-0.24,-0.885,12.4% (inactive),-0.493 (inactive),-0.000123 (inactive),0.00534 (inactive),5.31% (inactive) and 14% (inactive),-6.04% (inactive),-10.8% (inactive),–,–
CC(C)[C@@]1(NC(=O)[C@@H]2C[C@@H]3c4cccc5[nH]cc(c45)C[C@H]3N(C)C2)O[C@@]2(O)[C@@H]3CCCN3C(=O)[C@H](Cc3ccccc3)N2C1=O,640,11.1% (inactive),20.4% (inactive),90.4,-79.8% (inactive),113,-0.842,-0.876,1.64,-0.828% (inactive),-0.47 (inactive),-3.7e-05 (inactive),0.00471 (inactive),-5.54% (inactive) and 15.7% (inactive),3.2% (inactive),36.1% (inactive),–,–
CC1=C(C(=O)OC(C)C)[C@]2(C(=O)N(CC(N)=O)c3ccccc32)C(C#N)=C(N)O1,568,-7.6% (inactive),-10.5% (inactive),87.4,-47.2% (inactive),126,1.04,-0.385,-1.8,-0.624% (inactive),-0.435 (inactive),-5.8e-05 (inactive),0.00458 (inactive),1.76% (inactive),15.6% (inactive),21.9% (inactive),0.00529 (inactive),inactive
C[C@@]1(CO)[C@H](O)CC[C@@]2(C)[C@H]1CC[C@H]1C[C@@H]3C[C@@]12CC[C@]3(O)CO,629,-4.1% (inactive),-9.1% (inactive),9.1,-34.7% (inactive),113,0.71,-0.0811,-0.673,1.48% (inactive),-0.469 (inactive),-5.6e-05 (inactive),0.00555 (inactive),-7.52% (inactive),-34.2% (inactive),49.2% (inactive),–,inactive
O=c1[nH]c(=O)n(CCc2ccccc2)c(O)c1C=NCCN1CCNCC1,554,-4% (inactive),-1.9% (inactive),109,-30.7% (inactive),123,-0.452,-0.273,-0.327,-3.5% (inactive),-0.348 (inactive),2e-05 (inactive),0.0061 (inactive),-4.22% (inactive),18.3% (inactive),21.6% (inactive),–,inactive
